Experimental data reported in ChEMBL document CHEMBL1961873, “Compounds: GSK PKIS; Assays: Nanosyn kinase panel” (2012).

Columns and labels:
[1] = biological target: T1, Ephrin type-B receptor 2 (Homo sapiens) (UniProt P29323); settings: at 1 µM
T1 sequence (whole entry): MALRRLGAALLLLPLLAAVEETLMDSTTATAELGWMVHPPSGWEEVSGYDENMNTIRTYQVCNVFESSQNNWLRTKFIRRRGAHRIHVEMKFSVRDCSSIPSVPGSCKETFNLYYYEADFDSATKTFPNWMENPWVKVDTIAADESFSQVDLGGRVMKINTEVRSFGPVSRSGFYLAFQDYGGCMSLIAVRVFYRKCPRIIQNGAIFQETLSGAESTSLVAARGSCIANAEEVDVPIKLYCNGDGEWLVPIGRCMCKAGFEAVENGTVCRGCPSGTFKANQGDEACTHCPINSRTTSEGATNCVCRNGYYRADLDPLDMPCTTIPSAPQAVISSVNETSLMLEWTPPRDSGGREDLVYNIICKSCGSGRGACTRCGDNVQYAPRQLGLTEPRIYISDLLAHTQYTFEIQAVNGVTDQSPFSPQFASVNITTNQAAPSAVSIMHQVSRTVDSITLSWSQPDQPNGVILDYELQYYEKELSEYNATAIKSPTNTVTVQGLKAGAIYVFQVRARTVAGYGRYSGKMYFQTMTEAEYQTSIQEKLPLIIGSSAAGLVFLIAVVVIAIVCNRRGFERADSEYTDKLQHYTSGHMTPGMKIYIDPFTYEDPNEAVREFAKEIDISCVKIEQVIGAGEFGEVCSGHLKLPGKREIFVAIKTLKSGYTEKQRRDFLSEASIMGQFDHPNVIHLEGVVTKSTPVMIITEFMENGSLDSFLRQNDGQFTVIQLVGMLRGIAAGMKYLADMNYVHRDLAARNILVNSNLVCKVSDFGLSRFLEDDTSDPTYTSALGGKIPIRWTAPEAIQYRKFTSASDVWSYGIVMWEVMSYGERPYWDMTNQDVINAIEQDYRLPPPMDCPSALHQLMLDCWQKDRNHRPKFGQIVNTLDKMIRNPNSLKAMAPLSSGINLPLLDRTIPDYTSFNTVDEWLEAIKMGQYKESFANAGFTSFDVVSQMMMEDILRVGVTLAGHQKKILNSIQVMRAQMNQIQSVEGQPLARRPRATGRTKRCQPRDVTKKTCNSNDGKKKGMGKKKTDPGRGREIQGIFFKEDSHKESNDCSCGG

[2] = biological target: T2, Ephrin type-B receptor 3 (Homo sapiens) (UniProt P54753); settings: at 0.1 µM
T2 sequence (whole entry): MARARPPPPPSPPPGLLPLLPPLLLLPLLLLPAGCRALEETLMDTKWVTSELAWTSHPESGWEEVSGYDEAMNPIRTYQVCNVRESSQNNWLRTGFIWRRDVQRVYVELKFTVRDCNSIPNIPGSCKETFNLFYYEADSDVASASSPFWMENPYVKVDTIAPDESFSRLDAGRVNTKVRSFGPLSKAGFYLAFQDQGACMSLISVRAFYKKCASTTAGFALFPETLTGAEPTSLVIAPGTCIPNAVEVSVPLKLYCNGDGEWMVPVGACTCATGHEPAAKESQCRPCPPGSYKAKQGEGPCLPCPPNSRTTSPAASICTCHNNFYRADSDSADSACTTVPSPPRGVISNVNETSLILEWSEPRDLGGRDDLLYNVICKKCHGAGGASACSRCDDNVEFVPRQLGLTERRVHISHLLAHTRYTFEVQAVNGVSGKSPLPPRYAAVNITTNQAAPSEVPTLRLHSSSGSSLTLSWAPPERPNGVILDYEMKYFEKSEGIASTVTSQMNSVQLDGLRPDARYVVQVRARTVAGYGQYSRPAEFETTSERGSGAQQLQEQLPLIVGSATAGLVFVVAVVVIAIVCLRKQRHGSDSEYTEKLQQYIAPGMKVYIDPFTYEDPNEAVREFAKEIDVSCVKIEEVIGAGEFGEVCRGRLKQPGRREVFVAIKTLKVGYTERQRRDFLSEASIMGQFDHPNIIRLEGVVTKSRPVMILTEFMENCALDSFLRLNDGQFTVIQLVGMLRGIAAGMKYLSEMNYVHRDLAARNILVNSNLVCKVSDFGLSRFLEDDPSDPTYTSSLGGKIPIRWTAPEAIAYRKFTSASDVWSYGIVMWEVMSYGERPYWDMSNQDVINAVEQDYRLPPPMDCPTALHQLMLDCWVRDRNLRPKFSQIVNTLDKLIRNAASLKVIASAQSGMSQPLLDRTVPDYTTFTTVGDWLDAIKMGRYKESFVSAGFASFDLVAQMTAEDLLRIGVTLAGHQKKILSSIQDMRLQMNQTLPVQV

[3] = biological target: T2, Ephrin type-B receptor 3 (Homo sapiens); settings: at 1 µM
[4] = biological target: T3, Ephrin type-B receptor 4 (Homo sapiens) (UniProt P54760); settings: at 0.1 µM
T3 sequence (whole entry): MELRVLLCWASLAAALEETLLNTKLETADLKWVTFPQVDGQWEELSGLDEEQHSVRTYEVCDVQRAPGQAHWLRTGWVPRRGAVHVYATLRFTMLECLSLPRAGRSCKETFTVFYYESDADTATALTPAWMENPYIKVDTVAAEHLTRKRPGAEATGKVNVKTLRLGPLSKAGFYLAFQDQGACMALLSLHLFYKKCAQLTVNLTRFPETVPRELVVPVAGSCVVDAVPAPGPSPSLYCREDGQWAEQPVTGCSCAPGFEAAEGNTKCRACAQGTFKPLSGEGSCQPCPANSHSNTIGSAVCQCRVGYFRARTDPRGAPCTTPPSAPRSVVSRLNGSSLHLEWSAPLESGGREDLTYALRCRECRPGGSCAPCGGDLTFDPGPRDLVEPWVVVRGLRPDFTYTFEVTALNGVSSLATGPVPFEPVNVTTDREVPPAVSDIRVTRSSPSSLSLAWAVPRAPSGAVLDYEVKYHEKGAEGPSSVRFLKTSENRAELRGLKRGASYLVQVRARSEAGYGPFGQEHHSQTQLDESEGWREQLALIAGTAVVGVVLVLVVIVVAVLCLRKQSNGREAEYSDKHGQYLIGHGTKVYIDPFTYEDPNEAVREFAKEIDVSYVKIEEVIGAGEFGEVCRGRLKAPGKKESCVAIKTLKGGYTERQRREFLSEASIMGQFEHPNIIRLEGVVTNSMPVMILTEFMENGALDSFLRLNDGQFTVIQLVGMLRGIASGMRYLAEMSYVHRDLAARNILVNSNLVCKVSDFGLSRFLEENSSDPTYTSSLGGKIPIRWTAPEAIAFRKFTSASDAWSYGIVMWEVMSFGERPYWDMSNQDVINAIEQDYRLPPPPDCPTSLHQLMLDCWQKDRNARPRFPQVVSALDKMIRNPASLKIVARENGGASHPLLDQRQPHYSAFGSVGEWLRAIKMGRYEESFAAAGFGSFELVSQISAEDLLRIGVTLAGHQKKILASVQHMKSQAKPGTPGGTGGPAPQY

[5] = biological target: T3, Ephrin type-B receptor 4 (Homo sapiens); settings: at 1 µM
[6] = biological target: Receptor tyrosine-protein kinase erbB-2 (Homo sapiens) (UniProt P04626); settings: at 0.1 µM
Receptor tyrosine-protein kinase erbB-2 (Homo sapiens), sequence (P04626 whole entry): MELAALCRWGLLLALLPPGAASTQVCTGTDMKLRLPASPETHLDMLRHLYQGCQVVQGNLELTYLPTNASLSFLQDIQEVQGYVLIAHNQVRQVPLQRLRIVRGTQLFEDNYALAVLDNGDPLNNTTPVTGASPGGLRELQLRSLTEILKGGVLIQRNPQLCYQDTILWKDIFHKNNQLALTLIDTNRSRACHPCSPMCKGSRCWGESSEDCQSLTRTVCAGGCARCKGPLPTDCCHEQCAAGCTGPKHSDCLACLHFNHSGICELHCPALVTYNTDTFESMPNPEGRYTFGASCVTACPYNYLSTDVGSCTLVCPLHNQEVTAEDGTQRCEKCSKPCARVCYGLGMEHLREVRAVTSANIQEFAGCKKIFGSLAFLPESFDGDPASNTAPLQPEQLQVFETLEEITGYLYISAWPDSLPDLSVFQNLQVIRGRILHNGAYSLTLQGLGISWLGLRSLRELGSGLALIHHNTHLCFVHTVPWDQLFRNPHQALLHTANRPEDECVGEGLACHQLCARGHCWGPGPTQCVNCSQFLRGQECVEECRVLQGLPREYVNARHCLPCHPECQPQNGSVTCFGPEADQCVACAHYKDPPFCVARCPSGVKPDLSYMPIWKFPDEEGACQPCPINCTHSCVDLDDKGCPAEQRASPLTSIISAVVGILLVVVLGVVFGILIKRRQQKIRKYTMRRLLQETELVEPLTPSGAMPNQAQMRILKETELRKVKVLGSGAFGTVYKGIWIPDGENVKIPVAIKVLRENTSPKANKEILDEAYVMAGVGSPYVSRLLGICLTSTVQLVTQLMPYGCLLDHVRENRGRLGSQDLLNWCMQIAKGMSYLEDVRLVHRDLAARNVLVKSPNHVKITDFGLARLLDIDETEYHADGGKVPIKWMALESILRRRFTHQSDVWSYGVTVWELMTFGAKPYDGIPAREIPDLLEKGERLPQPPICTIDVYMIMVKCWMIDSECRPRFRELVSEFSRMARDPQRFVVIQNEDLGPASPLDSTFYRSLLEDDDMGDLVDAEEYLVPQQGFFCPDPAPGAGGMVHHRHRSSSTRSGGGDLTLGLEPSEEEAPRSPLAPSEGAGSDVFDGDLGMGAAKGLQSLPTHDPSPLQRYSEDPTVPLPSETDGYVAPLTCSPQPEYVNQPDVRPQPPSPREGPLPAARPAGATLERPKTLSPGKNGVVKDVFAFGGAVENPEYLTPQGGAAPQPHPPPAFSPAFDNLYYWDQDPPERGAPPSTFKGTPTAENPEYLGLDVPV

[7] = biological target: Receptor tyrosine-protein kinase erbB-2 (Homo sapiens) (UniProt P04626); settings: at 1 µM
[8] = biological target: Receptor tyrosine-protein kinase erbB-4 (Homo sapiens) (UniProt Q15303); settings: at 0.1 µM
[9] = biological target: Receptor tyrosine-protein kinase erbB-4 (Homo sapiens) (UniProt Q15303); settings: at 1 µM
[10] = biological target: Tyrosine-protein kinase Fer (Homo sapiens) (UniProt P16591); settings: at 0.1 µM
Tyrosine-protein kinase Fer (Homo sapiens), sequence (P16591 whole entry, looked up): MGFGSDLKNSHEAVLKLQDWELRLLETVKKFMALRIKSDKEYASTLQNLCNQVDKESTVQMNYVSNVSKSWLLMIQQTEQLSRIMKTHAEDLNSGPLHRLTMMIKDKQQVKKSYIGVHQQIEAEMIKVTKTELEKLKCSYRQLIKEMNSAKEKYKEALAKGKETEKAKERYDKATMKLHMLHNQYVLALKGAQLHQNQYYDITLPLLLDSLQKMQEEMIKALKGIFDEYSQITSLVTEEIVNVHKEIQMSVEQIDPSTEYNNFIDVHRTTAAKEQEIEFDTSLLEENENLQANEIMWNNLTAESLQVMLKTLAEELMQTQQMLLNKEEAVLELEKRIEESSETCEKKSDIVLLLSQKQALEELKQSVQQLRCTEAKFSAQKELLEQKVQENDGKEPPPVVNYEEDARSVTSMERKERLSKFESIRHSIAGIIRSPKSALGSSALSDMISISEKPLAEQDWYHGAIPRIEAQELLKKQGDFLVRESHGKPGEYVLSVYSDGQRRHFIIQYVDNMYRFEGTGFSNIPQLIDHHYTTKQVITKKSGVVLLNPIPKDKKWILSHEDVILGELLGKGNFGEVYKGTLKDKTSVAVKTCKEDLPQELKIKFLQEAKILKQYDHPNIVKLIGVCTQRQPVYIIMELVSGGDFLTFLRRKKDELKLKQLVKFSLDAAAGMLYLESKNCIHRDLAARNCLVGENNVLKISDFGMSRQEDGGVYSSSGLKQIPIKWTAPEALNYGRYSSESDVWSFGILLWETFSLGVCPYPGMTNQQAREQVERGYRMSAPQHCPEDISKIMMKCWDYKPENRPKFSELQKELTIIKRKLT

[11] = biological target: Tyrosine-protein kinase Fer (Homo sapiens) (UniProt P16591); settings: at 1 µM
[12] = biological target: Tyrosine-protein kinase Fes/Fps (Homo sapiens) (UniProt P07332); settings: at 0.1 µM
Tyrosine-protein kinase Fes/Fps (Homo sapiens), sequence (P07332 whole entry): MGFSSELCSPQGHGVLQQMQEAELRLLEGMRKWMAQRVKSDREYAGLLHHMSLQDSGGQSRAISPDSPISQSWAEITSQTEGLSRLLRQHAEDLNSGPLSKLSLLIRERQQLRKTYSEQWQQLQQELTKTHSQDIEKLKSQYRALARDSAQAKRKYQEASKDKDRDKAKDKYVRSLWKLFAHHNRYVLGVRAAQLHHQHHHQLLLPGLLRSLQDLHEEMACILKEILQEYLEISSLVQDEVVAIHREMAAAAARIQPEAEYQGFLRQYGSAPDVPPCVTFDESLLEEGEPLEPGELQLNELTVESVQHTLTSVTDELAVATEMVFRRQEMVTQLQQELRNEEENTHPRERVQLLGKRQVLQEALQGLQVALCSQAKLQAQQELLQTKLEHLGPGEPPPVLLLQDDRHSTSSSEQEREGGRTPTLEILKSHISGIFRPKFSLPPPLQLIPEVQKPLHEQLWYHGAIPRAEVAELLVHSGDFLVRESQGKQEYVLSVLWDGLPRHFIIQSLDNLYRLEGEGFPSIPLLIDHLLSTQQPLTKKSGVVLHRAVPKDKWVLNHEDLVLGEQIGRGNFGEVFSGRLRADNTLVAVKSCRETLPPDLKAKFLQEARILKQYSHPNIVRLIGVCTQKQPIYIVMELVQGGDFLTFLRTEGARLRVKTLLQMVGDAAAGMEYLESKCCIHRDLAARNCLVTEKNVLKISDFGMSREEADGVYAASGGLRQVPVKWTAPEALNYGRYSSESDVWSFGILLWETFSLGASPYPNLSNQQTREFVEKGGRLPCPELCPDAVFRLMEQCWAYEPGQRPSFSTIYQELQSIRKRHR

[13] = biological target: Tyrosine-protein kinase Fes/Fps (Homo sapiens) (UniProt P07332); settings: at 1 µM
[14] = biological target: Fibroblast growth factor receptor 1 (Homo sapiens) (UniProt P11362); settings: at 0.1 µM
[15] = biological target: Fibroblast growth factor receptor 1 (Homo sapiens) (UniProt P11362); settings: at 1 µM
[16] = biological target: Fibroblast growth factor receptor 2 (Homo sapiens) (UniProt P21802); settings: at 0.1 µM
Fibroblast growth factor receptor 2 (Homo sapiens), sequence (P21802 22-821 limits assumed): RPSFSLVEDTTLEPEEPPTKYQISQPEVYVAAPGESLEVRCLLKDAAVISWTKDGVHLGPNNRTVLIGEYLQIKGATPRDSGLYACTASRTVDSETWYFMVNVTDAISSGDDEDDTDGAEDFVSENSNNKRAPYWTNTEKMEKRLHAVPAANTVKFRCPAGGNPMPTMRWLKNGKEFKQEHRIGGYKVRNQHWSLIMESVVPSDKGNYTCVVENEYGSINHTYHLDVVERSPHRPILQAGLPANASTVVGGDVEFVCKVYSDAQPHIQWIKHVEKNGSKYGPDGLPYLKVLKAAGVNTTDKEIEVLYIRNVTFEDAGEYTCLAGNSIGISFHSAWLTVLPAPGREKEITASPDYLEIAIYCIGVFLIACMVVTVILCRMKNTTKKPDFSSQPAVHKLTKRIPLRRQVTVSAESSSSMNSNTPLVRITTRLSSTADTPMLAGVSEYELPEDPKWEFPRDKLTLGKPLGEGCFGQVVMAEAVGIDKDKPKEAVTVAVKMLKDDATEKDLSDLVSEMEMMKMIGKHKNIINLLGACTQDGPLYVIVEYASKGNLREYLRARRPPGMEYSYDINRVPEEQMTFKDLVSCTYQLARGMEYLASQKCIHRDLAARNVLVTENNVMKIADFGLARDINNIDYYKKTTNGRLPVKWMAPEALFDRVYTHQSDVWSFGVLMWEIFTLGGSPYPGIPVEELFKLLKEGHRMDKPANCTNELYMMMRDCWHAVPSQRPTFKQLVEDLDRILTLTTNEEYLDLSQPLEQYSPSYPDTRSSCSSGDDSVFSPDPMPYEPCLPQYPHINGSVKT

[17] = biological target: Fibroblast growth factor receptor 2 (Homo sapiens) (UniProt P21802); settings: at 1 µM
[18] = biological target: Fibroblast growth factor receptor 3 (Homo sapiens) (UniProt P22607); settings: at 0.1 µM
Fibroblast growth factor receptor 3 (Homo sapiens), sequence (P22607 23-806 limits assumed): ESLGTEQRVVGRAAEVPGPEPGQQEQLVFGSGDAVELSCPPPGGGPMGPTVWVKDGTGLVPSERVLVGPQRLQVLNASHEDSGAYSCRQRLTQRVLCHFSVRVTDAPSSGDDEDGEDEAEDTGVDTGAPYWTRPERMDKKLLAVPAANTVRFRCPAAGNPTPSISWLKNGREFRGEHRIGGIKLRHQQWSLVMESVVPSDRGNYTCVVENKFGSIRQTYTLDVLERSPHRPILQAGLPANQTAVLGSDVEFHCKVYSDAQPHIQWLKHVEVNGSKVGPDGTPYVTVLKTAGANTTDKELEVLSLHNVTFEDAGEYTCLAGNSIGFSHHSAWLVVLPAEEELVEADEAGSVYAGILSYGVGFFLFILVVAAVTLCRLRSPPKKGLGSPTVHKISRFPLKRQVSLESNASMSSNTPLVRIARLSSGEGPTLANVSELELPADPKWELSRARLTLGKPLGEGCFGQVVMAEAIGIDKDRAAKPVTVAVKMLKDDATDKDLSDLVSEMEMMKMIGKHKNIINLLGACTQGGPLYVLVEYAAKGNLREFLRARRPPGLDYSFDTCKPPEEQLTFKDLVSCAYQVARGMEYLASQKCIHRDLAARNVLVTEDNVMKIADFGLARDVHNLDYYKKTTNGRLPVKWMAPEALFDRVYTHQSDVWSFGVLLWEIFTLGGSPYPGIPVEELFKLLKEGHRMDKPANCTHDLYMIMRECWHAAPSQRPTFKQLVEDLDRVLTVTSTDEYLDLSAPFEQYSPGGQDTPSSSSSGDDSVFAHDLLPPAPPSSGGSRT

[19] = biological target: Fibroblast growth factor receptor 3 (Homo sapiens) (UniProt P22607); settings: at 1 µM
[20] = biological target: Fibroblast growth factor receptor 4 (Homo sapiens) (UniProt P22455); settings: at 0.1 µM;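 also: values are mean percent inhibition of FGFR4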

Compound: CCn1c(-c2nonc2N)nc2c(C#CC(C)(C)O)ncc(OCC3CCNCC3)c21
- inhibition [1]: 7.37%
- inhibition [2]: -0.37%
- inhibition [3]: -1.35%
- inhibition [4]: -3.5%
- inhibition [5]: -2.94%
- inhibition [6]: 1.27%
- inhibition [7]: 5.1%
- inhibition [8]: 2.93%
- inhibition [9]: 3.14%
- inhibition [10]: 2.18%
- inhibition [11]: 6.84%
- inhibition [12]: 2.17%
- inhibition [13]: 4.04%
- inhibition [14]: -2.34%
- inhibition [15]: -0.27%
- inhibition [16]: -1.71%
- inhibition [17]: 3.89%
- inhibition [18]: 1.17%
- inhibition [19]: -1.22%
- inhibition [20]: -6.83%

Compound: NS(=O)(=O)c1ccc(N/C=C2\C(=O)Nc3ccc4ncsc4c32)cc1
- inhibition [1]: 18.1%
- inhibition [2]: 2.97%
- inhibition [3]: 4.36%
- inhibition [4]: 0.08%
- inhibition [5]: 8.11%
- inhibition [6]: 2.78%
- inhibition [7]: 5.6%
- inhibition [8]: 8.52%
- inhibition [9]: 10.8%
- inhibition [10]: 0.16%
- inhibition [11]: 13.1%
- inhibition [12]: 3.55%
- inhibition [13]: 7.01%
- inhibition [14]: 5.4%
- inhibition [15]: 32.8%
- inhibition [16]: 18.8%
- inhibition [17]: 53.3%
- inhibition [18]: 17.1%
- inhibition [19]: 56.7%
- inhibition [20]: 1.61%

Compound: CCn1c(-c2nonc2N)nc2c(C#CC(C)(C)O)ncc(OC[C@@H]3CCCN3)c21
- inhibition [1]: -3.01%
- inhibition [2]: -0.27%
- inhibition [3]: 0.62%
- inhibition [4]: -1.76%
- inhibition [5]: 1.1%
- inhibition [6]: 0.95%
- inhibition [7]: 3.51%
- inhibition [8]: 1.3%
- inhibition [9]: 7.9%
- inhibition [10]: -1.38%
- inhibition [11]: 0.7%
- inhibition [12]: 2.01%
- inhibition [13]: 4.12%
- inhibition [14]: -0.74%
- inhibition [15]: 0.08%
- inhibition [16]: -1.27%
- inhibition [17]: 0.8%
- inhibition [18]: -3.24%
- inhibition [19]: 0.67%
- inhibition [20]: 2.54%

Compound: Fc1ccc(-c2ncn(C3CCNCC3)c2-c2ccnc(Oc3ccccc3)n2)cc1
- inhibition [1]: 5.52%
- inhibition [2]: -0.53%
- inhibition [3]: -0.5%
- inhibition [4]: -4.2%
- inhibition [5]: 1.66%
- inhibition [6]: 9.4%
- inhibition [7]: 10.7%
- inhibition [8]: 10.8%
- inhibition [9]: 15.3%
- inhibition [10]: 1.63%
- inhibition [11]: 0.16%
- inhibition [12]: 1.02%
- inhibition [13]: 1.03%
- inhibition [14]: -5.35%
- inhibition [15]: -7.09%
- inhibition [16]: -0.63%
- inhibition [17]: -3.24%
- inhibition [18]: -1.57%
- inhibition [19]: -4.55%
- inhibition [20]: -2.7%

Compound: CCn1c(-c2nonc2N)nc2c(C#CC(C)(C)O)nc(O[C@@H](CN)c3ccccc3)cc21
- inhibition [2]: 1.57%
- inhibition [3]: -3.07%
- inhibition [4]: -0.46%
- inhibition [5]: 1.16%
- inhibition [6]: -2.68%
- inhibition [7]: -2.4%
- inhibition [8]: 1.38%
- inhibition [9]: 3.97%
- inhibition [10]: 3.77%
- inhibition [11]: 11.6%
- inhibition [12]: -0.28%
- inhibition [13]: 5.21%
- inhibition [14]: -5.77%
- inhibition [15]: 6.16%
- inhibition [16]: 0.17%
- inhibition [17]: 1.12%
- inhibition [18]: -1.56%
- inhibition [19]: -0.33%
- inhibition [20]: 0.28%

Compound: COc1cccc(COc2cc(-n3cnc4ccccc43)sc2C(N)=O)c1
- inhibition [1]: 0.89%
- inhibition [2]: 0.5%
- inhibition [3]: 2.27%
- inhibition [4]: -2.06%
- inhibition [5]: 1.33%
- inhibition [6]: 2.53%
- inhibition [7]: 2.65%
- inhibition [8]: 1.74%
- inhibition [9]: 13.2%
- inhibition [10]: -2.66%
- inhibition [11]: 3.72%
- inhibition [12]: 0.11%
- inhibition [13]: 0.56%
- inhibition [14]: -3.37%
- inhibition [15]: -0.23%
- inhibition [16]: -0.92%
- inhibition [17]: 3.02%
- inhibition [18]: -1.31%
- inhibition [19]: 0.24%
- inhibition [20]: -1.48%

Compound: NS(=O)(=O)c1ccc(-c2ccc3c(NC(=O)C4CC4)n[nH]c3c2)cc1
- inhibition [1]: 8.86%
- inhibition [2]: 4.28%
- inhibition [3]: 4.38%
- inhibition [4]: 1.05%
- inhibition [5]: 3.22%
- inhibition [6]: -0.2%
- inhibition [7]: 0.41%
- inhibition [8]: 8.86%
- inhibition [9]: 7.66%
- inhibition [10]: -0.63%
- inhibition [11]: -0.03%
- inhibition [12]: 1.35%
- inhibition [13]: 2.53%
- inhibition [14]: 2.31%
- inhibition [15]: 7.63%
- inhibition [16]: 7.91%
- inhibition [17]: 6%
- inhibition [18]: 3.47%
- inhibition [19]: 5.72%
- inhibition [20]: 0.67%
